# Inconclusive results are not listed. Calls of active or inactive are those of the source. How the source made its calls: active means hit-call score of the fitted dose curve at least 0.9, where 1 is the maximum; inconclusive means response in the unintended direction; inactive means score below 0.9.
# Experiment: CCTE_Harrill_HTTr_CellCount_MCF7: CCTE's Cell Proliferation Assessment for the High-Throughput Transcriptomics (HTTr) Platform, Harrill Lab (AID 2284012);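 further: intended direction is loss of nuclei count meaning fewer cells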
# Source text: This is a cell-based assay that evaluates cell viability and cell growth using high content imaging to count the number of Hoechst-labeled nuclei that are present in an assay well in 384-well format.This is a cell-based assay that evaluates cell viability and cell growth in MCF-7 cells. This was part of a full screening experiment. High content imaging is used to count the number of Hoechst-labeled nuclei that are present in an assay well in 384-well format.The assay component endpoint CCTE_Harrill_HTTr_CellCount_MCF7 was analyzed with bidirectional fitting relation to DMSO as the negative control and baseline of activity. Using a type of viability reporter, loss-of-signal activity can be used to understand changes in cell count. To generalize the intended target to other relatable targets, this assay endpoint is annotated to cell cycle, where the subfamily is cell count.
# Chemicals were tested in MCF7 cells in an eight point dilution series with a six hour exposure duration.
row,Compound,outcome
1,CCCCc1c(C)nc(NCC)[nH]c1=O,inactive
2,[Cd+2].[Cl-].[Cl-],inactive
3,O=[N+]([O-])O,inactive
4,[N-]=[N+]=CC(=O)OC[C@H](N)C(=O)O,inactive
5,C[N+](C)(C)CC(=O)O,inactive
6,C=CC(=O)OCC(CC)CCCC (stereo not given),inactive
7,CC(N)=S,inactive
8,ClC=C(Cl)CCl,inactive
9,CCCCC(CC)COC(=O)c1cc(Br)c(Br)c(Br)c1Br (stereo not given),inactive
10,CCOP(=S)(OCC)Oc1cnc2ccccc2n1,inactive
11,O=C(CCl)c1ccccc1,inactive
12,Clc1ccc(-c2ccccc2)cc1,inactive
13,COc1ccc(CO)cc1,inactive
14,c1cc(OCC2CO2)ccc1Cc1ccc(OCC2CO2)cc1 (stereo not given),inactive
15,CC(=O)C=Cc1ccccc1,inactive
16,CC(C)(C)C(O)C(Oc1ccc(-c2ccccc2)cc1)n1cncn1 (stereo not given),inactive
17,C=COCCCl,inactive
18,Clc1c(Cl)c(Cl)c2c(c1Cl)Oc1c(Cl)c(Cl)c(Cl)c(Cl)c1O2,inactive
19,COP(=S)(OC)SCC(=O)N(C)C=O,inactive
20,CC(=O)c1cc2c(cc1C)C(C)(C)C(C)CC2(C)C (stereo not given),inactive

row,Compound,outcome
1,O=C(O)CCCc1ccc(N(CCCl)CCCl)cc1,inactive
2,Cc1ccc(N(SC(F)(Cl)Cl)S(=O)(=O)N(C)C)cc1,inactive
3,O=C(O)c1ccccc1C(=O)Nc1cccc2ccccc12,inactive
4,Nc1ccc(Cl)c(Cl)c1,inactive
5,N#CCCCCC#N,inactive
6,C[C@]12CC[C@H]3[C@@H](CC[C@@]45O[C@@H]4C(O)=C(C#N)C[C@]35C)[C@@H]1CC[C@@H]2O,inactive
7,CN(C)C(=O)C(c1ccccc1)c1ccccc1,inactive
8,O=C1C=CC(=O)C=C1,inactive
9,O=C1C(Cl)=C(Cl)C(=O)C(Cl)=C1Cl,inactive
10,Cc1ccc2cc(C)ccc2c1,inactive
11,CC(C)CCCCCCCOC(=O)c1ccccc1C(=O)OCCCCCCCC(C)C,inactive
12,Cc1ccc(OP(=O)(Oc2ccc(C)cc2)Oc2ccc(C)cc2)cc1 (tested in a mixture with another compound),inactive
13,CCCCCCCCCCCCN=C(N)N,inactive
14,Oc1ccc(Cl)cc1,inactive
15,CCOC(=O)COc1ccc(Cl)cc1Cl,inactive
16,O=S(=O)(O)O,inactive
17,CCc1cccc(C)c1N(C(=O)CCl)[C@@H](C)COC,inactive
18,COC(=O)c1ccccc1S(=O)(=O)NC(=O)Nc1nc(C)cc(C)n1,inactive
19,Oc1cc(Cl)ccc1Cl,inactive
20,CNC(=O)ON=C(CSC)C(C)(C)C,inactive

# Reference: PubChem BioAssay (EPA / NIEHS)
